Active and inactive are the calls of the source.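 Rule for the calls: active = viability loss from added drug above about 55%, and viability with drug at most 40%, in both replicates (limit read from the data, passing the limit was not always enough); inconclusive = both conditions met in only one replicate; inactive = neither replicate meets both conditions.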

One experiment in a line: reversal of MRP1-mediated doxorubicin resistance, pilot screen, H69AR cells, doxorubicin co-treatment (AID 601). Conditions: H69AR cells + 2 uM doxorubicin, CellTiter-Glo, 72 h; at 10 µM; stronger effect = higher value. Background: Cellular ATP, detected with luciferase, serves as a proxy for viable cell number.
Consider `CC(C)(C)OC(=O)N1CCC(C(=O)N2CCCCCC2)CC1`, for which the differential viability (reversal) is 21.3% (inactive).
On the same count and under the same terms, the value for `CC(NO)C(C)(C)NO` (centres undefined) was 11.2% (inactive); that for `CCn1c(=O)cc(OCC(=O)Nc2cc(C)ccn2)c2ccccc21` was -3.33% (inactive); that for `CCC(=O)N1CCc2cc(S(=O)(=O)CCC(=O)Nc3ccc(C)c(F)c3)ccc21` was 2.27% (inactive).
Same read-out and setting: the value for `CCN(CC)S(=O)(=O)N1CCC(C(=O)NC2CCCc3ccccc32)CC1` (centres undefined) was 4.3% (inactive); that for `O=C(CN1C(=O)c2cccc3cccc1c23)N1CCN(c2ccccc2)CC1` was 23.3% (inactive); that for `CC(C)CCn1c(=O)c2ccccc2n2c(CN(C)Cc3ccccc3)nnc12` was 72.3% (active).
For `C=CCn1c(SCC(=O)NC23CC4CC(CC(C4)C2)C3)nc(O)cc1=O`, the differential viability (reversal) is 0.68% (inactive).
Regarding `Nc1nnc(C(=O)c2ccccc2N)s1`, the differential viability (reversal) was 5.43% (inactive).
The same measure, in the same setting: the value for `COc1ccc(CCNC(=O)C2CC(=O)N(c3ccccc3)C2)cc1OC` (centres undefined) was 1.51% (inactive); that for `O=C(NCc1nnc(SCC(=O)N2CCCCCC2)o1)c1ccco1` was 18.3% (inactive).
Turning to `COc1ccc(CNc2nc(NCc3ccc(OC)cc3)n(S(C)(=O)=O)n2)cc1`, the differential viability (reversal) was 8.61% (inactive).
For the molecule `CCCCc1c(O)nc(SCCN(C)C)n(-c2ccccc2)c1=O`, the differential viability (reversal) is 2.55% (inactive).
Still for that read-out and setting: the value for `COc1ccc(C(=O)OC(COc2ccccc2)Cn2ccnc2)cc1` (centres undefined) was 9.57% (inactive); that for `O=S1(=O)CC(N2CCOCC2)c2ccccc21` (centres undefined) was 4.56% (inactive).
Same read-out and setting: the value for `CN(C)C(=O)N1CCCC(C(=O)NCc2ccccc2)C1` (centres undefined) was -18.9% (inactive).
`O=C(NCc1ccco1)c1cnc2n(c1=O)CCS2`: the differential viability (reversal) was 0.265% (inactive).
With `C#CC(CO)N(CCN(Cc1ccccc1)C(C#C)CO)Cc1ccccc1` (centres undefined), the differential viability (reversal) is 9.04% (inactive).
The same measure, in the same setting: the value for `COC(=O)c1ccccc1NC(=O)C1CC(=O)N(c2ccc(F)cc2)C1` (centres undefined) was 15.5% (inactive); that for `Cc1noc(NS(=O)(=O)c2ccc(N3C(=O)c4ccccc4C3=O)cc2)c1C` was 0.49% (inactive).
On the same count and under the same terms, the value for `CCn1c(SCC(=O)c2ccc(F)cc2)nnc1-c1ccoc1C` was 19.3% (inactive); that for `CCC(C)(C(=O)NC1CCCCC1)N(Cc1ccco1)C(=O)c1ccc2c(c1)OCO2` (centres undefined) was 3.06% (inactive).
Still for that read-out and setting: the value for `CC(=O)c1cc(C#N)c(SCC(=O)OC(C)C)nc1C` was 23.3% (inactive); that for `CCOC(=O)c1c(C)[nH]c(C=Nc2ccccc2)c1O` was 10.2% (inactive).

The experiment is the same for the next values; noted with them: H69AR cells + 2 uM doxorubicin, CellTiter-Glo, 72 h; measured here: viability with 2 uM doxorubicin; at 10 µM; stronger effect = lower value.
A word on the viability: it is a read-out of living cells in per cent, often relative to untreated cells. With `CCOC(=O)C(NC(C)=O)(NS(=O)(=O)c1ccccc1)C(F)(F)F` (centres undefined), the viability was found to be 94.2%.
For `N#Cc1c(/N=C/c2ccco2)sc2c1CCC2`, the viability was 87.1%.
Same read-out and setting: the value for `c1ccc(-c2noc(C34CC5CC(CC(C5)C3)C4)n2)nc1` was 66.2%; that for `COc1cc(S(=O)(=O)N2CCOCC2)ccc1NC(=O)COC(=O)C12CC3CC(CC(C3)C1)C2` was 96.2%.
Take `Cc1cc(C)n(-c2nc3c(c(=O)n(Cc4ccc(Cl)c(Cl)c4)c(=O)n3C)n2C)n1`: the viability was determined as 89.6%.
`O=C(CCN1C(=O)COc2ccccc21)NCCCN1CCN(c2ccccc2F)CC1`: the viability worked out at 79%.
The same measure, in the same setting: the value for `CC(=O)c1cc(F)c(N2CCN(C(=O)Cc3ccccc3)CC2)cc1C` was 101%; that for `COc1ccc(-n2nnnc2-c2cccc(OC)c2)cc1` was 61.1%.
As to `COc1ccc(OC)c(Nc2cc(-c3ccccc3)nc(N)n2)c1`, the viability was found to be 67.1%.
Consider `Cc1ccc(-c2csc3ncn(-n4c(C)ccc4C)c(=O)c23)o1`, for which the viability stood at 81%.
On the same count and under the same terms, the value for `O=C(CN1C(=O)CCSc2ccccc21)Nc1ccccc1` was 88.2%; that for `CC(=O)Nc1ccc(S(=O)(=O)Nc2nc3ccccc3nc2N2CCCC2)cc1` was 100%; that for `CC(=O)c1cnc2cc(-c3ccccc3)nn2c1C` was 83.1%.
On the same count and under the same terms, the value for `Nc1cc(C(=O)O)ccc1Nc1ccc(F)c(F)c1` was 94.3%.
Regarding `O=C(NCc1cccnc1)c1cn(CCc2ccccc2)nn1`, the viability was found to be 89%.
For the molecule `COc1ccc(-n2c(SCc3ccc(C#N)cc3)nnc2-c2ccccn2)cc1`, the viability stood at 85%.
Consider `CC(C)(C)OC(=O)N1CCC(C(=O)N2CCCCCC2)CC1`, for which the viability stood at 86.2%.
On the same count and under the same terms, the value for `CC(NO)C(C)(C)NO` (centres undefined) was 89.2%.
Turning to `CCn1c(=O)cc(OCC(=O)Nc2cc(C)ccn2)c2ccccc21`, the viability is 89.7%.
The same measure, in the same setting: the value for `CCC(=O)N1CCc2cc(S(=O)(=O)CCC(=O)Nc3ccc(C)c(F)c3)ccc21` was 81.1%; that for `CCN(CC)S(=O)(=O)N1CCC(C(=O)NC2CCCc3ccccc32)CC1` (centres undefined) was 86.2%; that for `O=C(CN1C(=O)c2cccc3cccc1c23)N1CCN(c2ccccc2)CC1` was 89.5%.
On to `CC(C)CCn1c(=O)c2ccccc2n2c(CN(C)Cc3ccccc3)nnc12`, for which the viability turned out to be 12.1%.
Same read-out and setting: the value for `C=CCn1c(SCC(=O)NC23CC4CC(CC(C4)C2)C3)nc(O)cc1=O` was 92.2%; that for `Nc1nnc(C(=O)c2ccccc2N)s1` was 90.9%; that for `COc1ccc(CCNC(=O)C2CC(=O)N(c3ccccc3)C2)cc1OC` (centres undefined) was 90%.
Same read-out and setting: the value for `O=C(NCc1nnc(SCC(=O)N2CCCCCC2)o1)c1ccco1` was 92.8%; that for `COc1ccc(CNc2nc(NCc3ccc(OC)cc3)n(S(C)(=O)=O)n2)cc1` was 101%; that for `CCCCc1c(O)nc(SCCN(C)C)n(-c2ccccc2)c1=O` was 99%.
As for `COc1ccc(C(=O)OC(COc2ccccc2)Cn2ccnc2)cc1` (centres undefined), the viability stood at 85.1%.
Turning to `O=S1(=O)CC(N2CCOCC2)c2ccccc21` (centres undefined), the viability is 98.1%.
Still for that read-out and setting: the value for `CN(C)C(=O)N1CCCC(C(=O)NCc2ccccc2)C1` (centres undefined) was 107%; that for `O=C(NCc1ccco1)c1cnc2n(c1=O)CCS2` was 89.2%; that for `C#CC(CO)N(CCN(Cc1ccccc1)C(C#C)CO)Cc1ccccc1` (centres undefined) was 81.3%.
Consider `COC(=O)c1ccccc1NC(=O)C1CC(=O)N(c2ccc(F)cc2)C1` (centres undefined), for which the viability is 80.6%.
On to `Cc1noc(NS(=O)(=O)c2ccc(N3C(=O)c4ccccc4C3=O)cc2)c1C`, for which the viability was 106%.
The same measure, in the same setting: the value for `CCn1c(SCC(=O)c2ccc(F)cc2)nnc1-c1ccoc1C` was 86.9%; that for `CCC(C)(C(=O)NC1CCCCC1)N(Cc1ccco1)C(=O)c1ccc2c(c1)OCO2` (centres undefined) was 80.3%; that for `CC(=O)c1cc(C#N)c(SCC(=O)OC(C)C)nc1C` was 37.9%.
Same read-out and setting: the value for `CCOC(=O)c1c(C)[nH]c(C=Nc2ccccc2)c1O` was 90.8%.

Values taken from PubChem BioAssay.
